From PubChem BioAssay AID1159580 (chemical genetic matrix, 2015)
The campaign covered roughly 5,500 compounds. About 2,000 (36%) were called active. Inconclusive results (about 18%) are left out. Rule as the data show it: active = normalized growth mostly below about 0.91 (no sharp cut-off); inconclusive = no clear call, values can overlap the other calls; inactive = mostly above about 0.92. The list shows a part of the results.

Experiment: chemical genetic growth profiling, strain panel (AID 1159580);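 also: tested at 20 µM; growth read once vehicle control cultures reached saturation at 30 °C; 1 = growth at the plate median or of vehicle wells; lower values mean less growth of the strain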
Conditions: growth OD

Measured: normalized growth

O=C(O[C@@H]1Cc2c(O)cc(O)cc2O[C@@H]1c1cc(O)c(O)c(O)c1-c1c([C@H]2Oc3cc(O)cc(O)c3C[C@H]2O)cc(O)c(O)c1O)c1cc(O)c(O)c(O)c1
active: S. cerevisiae deletion strains, locus YJL187C, strain SWE1 (second series), stronger effect = lower value 0.0786 | S. cerevisiae deletion strains, locus YKL190W, strain CNB1, stronger effect = lower value 0.0679 | S. cerevisiae deletion strains, locus YKR001C, strain vps1, stronger effect = lower value 0.487 | S. cerevisiae deletion strains, locus YLR039C, strain RIC1, stronger effect = lower value 0.136 | S. cerevisiae deletion strains, locus YLR058C, strain SHM2, stronger effect = lower value 0.0917 | S. cerevisiae deletion strains, locus YLR102C, strain apc9, stronger effect = lower value 0.885 | S. cerevisiae deletion strains, locus YLR262C, strain YPT6, stronger effect = lower value 0.222 | S. cerevisiae deletion strains, locus YLR268W, strain sec22, stronger effect = lower value 0.225 | S. cerevisiae deletion strains, locus YLR330W, strain CHS5, stronger effect = lower value 0.488 | S. cerevisiae deletion strains, locus YLR371W, strain rom2, stronger effect = lower value 0.667 | S. cerevisiae deletion strains, locus YLR418C, strain cdc73, stronger effect = lower value 0.238 | S. cerevisiae deletion strains, locus YML016C, strain PPZ1, stronger effect = lower value 0.0734 | S. cerevisiae deletion strains, locus YML032C, strain rad52, stronger effect = lower value 0.808 | S. cerevisiae deletion strains, locus YML124C, strain tub3, stronger effect = lower value 0.733 | S. cerevisiae deletion strains, locus YMR058W, strain fet3, stronger effect = lower value 0.455 | S. cerevisiae deletion strains, locus YMR223W, strain ubp8, stronger effect = lower value 0.571 | S. cerevisiae deletion strains, locus YMR263W, strain SAP30, stronger effect = lower value 0.386 | S. cerevisiae deletion strains, locus YMR307W, strain GAS1, stronger effect = lower value 0.343 | S. cerevisiae deletion strains, locus YNL067W, strain RPL9B, stronger effect = lower value 0.138 | S. cerevisiae deletion strains, locus YNL128W, strain TEP1, stronger effect = lower value 0.0913 | S. cerevisiae deletion strains, locus YNL153C, strain GIM3, stronger effect = lower value 0.201 | S. cerevisiae deletion strains, locus YNL209W, strain ssb2, stronger effect = lower value 0.822 | S. cerevisiae deletion strains, locus YNL233W, strain BNI4, stronger effect = lower value 0.299 | S. cerevisiae deletion strains, locus YNL307C, strain MCK1, stronger effect = lower value 0.831 | S. cerevisiae deletion strains, locus YNR052C, strain pop2, stronger effect = lower value 0.246 | S. cerevisiae deletion strains, locus YOL006C, strain TOP1, stronger effect = lower value 0.168 | S. cerevisiae deletion strains, locus YOL147C, strain pex11, stronger effect = lower value 0.662 | S. cerevisiae deletion strains, locus YOR061W, strain CKA2, stronger effect = lower value 0.163 | S. cerevisiae deletion strains, locus YOR069W, strain VPS5, stronger effect = lower value 0.128 | S. cerevisiae deletion strains, locus YOR106W, strain vam3, stronger effect = lower value 0.817 | S. cerevisiae deletion strains, locus YOR136W, strain idh2, stronger effect = lower value 0.645 | S. cerevisiae deletion strains, locus YOR144C, strain elg1, stronger effect = lower value 0.774 | S. cerevisiae deletion strains, locus YOR184W, strain ser1, stronger effect = lower value 0.346 | S. cerevisiae deletion strains, locus YOR316C, strain cot1, stronger effect = lower value 0.863 | S. cerevisiae deletion strains, locus YPL051W, strain arl3, stronger effect = lower value 0.822 | S. cerevisiae deletion strains, locus YPR163C, strain tif3, stronger effect = lower value 0.756 | S. cerevisiae deletion strains, locus YPR167C, strain met16, stronger effect = lower value 0.785 | S. cerevisiae deletion strains, strain wtn01, stronger effect = lower value 0.335 | S. cerevisiae strains, strain wild type, stronger effect = lower value 0.0644
inactive: S. cerevisiae deletion strains, locus YJL187C, strain SWE1, stronger effect = lower value 0.981 | S. cerevisiae deletion strains, locus YKL009W, strain mrt4, stronger effect = lower value 1.08 | S. cerevisiae deletion strains, locus YKL068W, stronger effect = lower value 1.03 | S. cerevisiae deletion strains, locus YKL085W, strain MDH1 (second series), stronger effect = lower value 0.994 | S. cerevisiae deletion strains, locus YKL085W, strain MDH1, stronger effect = lower value 0.994 | S. cerevisiae deletion strains, locus YKL160W, strain elf1, stronger effect = lower value 0.968 | S. cerevisiae deletion strains, locus YKR026C, strain gcn3, stronger effect = lower value 1.03 | S. cerevisiae deletion strains, locus YKR091W, strain srl3, stronger effect = lower value 1.02 | S. cerevisiae deletion strains, locus YLL001W, strain dnm1, stronger effect = lower value 0.986 | S. cerevisiae deletion strains, locus YLL026W, stronger effect = lower value 1.03 | S. cerevisiae deletion strains, locus YLL041C, strain sdh2, stronger effect = lower value 1.04 | S. cerevisiae deletion strains, locus YLR027C, strain aat2, stronger effect = lower value 1 | S. cerevisiae deletion strains, locus YLR221C, strain rsa3, stronger effect = lower value 0.989 | S. cerevisiae deletion strains, locus YLR258W, strain gsy2, stronger effect = lower value 1.02 | S. cerevisiae deletion strains, locus YLR262C, strain YPT6 (second series), stronger effect = lower value 0.89 | S. cerevisiae deletion strains, locus YLR320W, strain mms22, stronger effect = lower value 1.01 | S. cerevisiae deletion strains, locus YLR342W, strain FKS1, stronger effect = lower value 0.957 | S. cerevisiae deletion strains, locus YLR357W, strain rsc2, stronger effect = lower value 0.9 | S. cerevisiae deletion strains, locus YLR370C, strain arc18, stronger effect = lower value 1 | S. cerevisiae deletion strains, locus YLR384C, strain iki3, stronger effect = lower value 1.02 | S. cerevisiae deletion strains, locus YML120C, strain ndi1, stronger effect = lower value 1 | S. cerevisiae deletion strains, locus YMR078C, strain ctf18, stronger effect = lower value 0.927 | S. cerevisiae deletion strains, locus YMR125W, strain sto1, stronger effect = lower value 1.04 | S. cerevisiae deletion strains, locus YMR129W, stronger effect = lower value 1.02 | S. cerevisiae deletion strains, locus YMR205C, strain PFK2, stronger effect = lower value 0.978 | S. cerevisiae deletion strains, locus YMR231W, strain pep5, stronger effect = lower value 0.942 | S. cerevisiae deletion strains, locus YNL071W, strain lat1, stronger effect = lower value 1.02 | S. cerevisiae deletion strains, locus YNL248C, strain rpa49, stronger effect = lower value 1.02 | S. cerevisiae deletion strains, locus YNL250W, strain rad50, stronger effect = lower value 0.963 | S. cerevisiae deletion strains, locus YNL271C, strain bni1, stronger effect = lower value 0.974 | S. cerevisiae deletion strains, locus YNL298W, strain CLA4, stronger effect = lower value 1 | S. cerevisiae deletion strains, locus YNL322C, strain KRE1 (second series), stronger effect = lower value 1.03 | S. cerevisiae deletion strains, locus YNR049C, strain mso1, stronger effect = lower value 1.03 | S. cerevisiae deletion strains, locus YOL012C, strain htz1 0.228 | S. cerevisiae deletion strains, locus YOR001W, strain rrp6, stronger effect = lower value 0.981 | S. cerevisiae deletion strains, locus YOR070C, strain gyp1, stronger effect = lower value 0.972 | S. cerevisiae deletion strains, locus YOR080W, strain dia2, stronger effect = lower value 1.02 | S. cerevisiae deletion strains, locus YOR083W, strain WHI5, stronger effect = lower value 0.937 | S. cerevisiae deletion strains, locus YOR265W, strain rbl2, stronger effect = lower value 0.984 | S. cerevisiae deletion strains, locus YOR270C, strain vph1, stronger effect = lower value 0.977 | S. cerevisiae deletion strains, locus YOR290C, strain snf2, stronger effect = lower value 0.989 | S. cerevisiae deletion strains, locus YPL078C, strain atp4, stronger effect = lower value 0.99 | S. cerevisiae deletion strains, locus YPL106C, strain sse1, stronger effect = lower value 0.941 | S. cerevisiae deletion strains, locus YPL240C, strain hsp82, stronger effect = lower value 1 | S. cerevisiae deletion strains, locus YPR119W, strain clb2, stronger effect = lower value 0.981 | S. cerevisiae deletion strains, locus YPR141C, strain kar3, stronger effect = lower value 0.988
